Here are results for 28 molecules from PubChem BioAssay (Tox21).

The target in assay [1] is Estrogen receptor (Homo sapiens) (UniProt P03372). Briefly: qHTS assay to identify small molecule antagonists of the estrogen receptor alpha (ER-alpha) signaling pathway using the BG1 cell line in the presence of 0.1 nM 17-beta-estradiol (AID 1259244). Also: nearly all actives have a fitted effect of over 50% in size. Also: potency is read from the fitted curve at half-maximal effect. The method, boiled down:
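VM7Luc4E2 cells (endogenous full-length ER-alpha, stable 4xERE-luciferase) were grown 5 days in phenol red-free medium with charcoal-stripped FBS, then exposed 22 h at 37C to compounds plus 0.1 nM (final) 17beta-estradiol; ONE-Glo luminescence read-out.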
On the technique in general: In qHTS, concentration-response curves come from the screen itself.

The nature of assay [2]: qHTS assay to identify small molecule HDAC inhibitors (AID 1259364). Also: nearly all actives have a fitted effect of over 45% in size. Also: potency is read from the fitted curve at half-maximal effect. The method, boiled down:
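Wild-type HCT-116 cells were plated overnight, exposed to compounds for 2 h at 37 °C, then given HDAC-Glo class I/II luminogenic reagent for 30 min at room temperature before luminescence was read.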

Assay [3] can be described thus: qHTS assay to identify small molecule agonists of the sonic hedgehog signaling (Shh) pathway - cell viability counter screen (AID 1259366). Also: nearly all actives have a fitted effect of over 50% in size. Also: potency is read from the fitted curve at half-maximal effect. The method, boiled down: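 Compounds in DMSO were pin-transferred onto 3T3 Gli1-Luc cells that had settled 4hr; plates then stood 24hr at 37C and 5% CO2. One hour before the end, CellTiter-Fluor was added and fluorescence recorded.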

Assay [4] is described as follows: qHTS assay to identify small molecule antagonists of the sonic hedgehog signaling (Shh) pathway - cell viability counter screen (AID 1259367). Also: nearly all actives have a fitted effect of over 55% in size. Also: potency is read from the fitted curve at half-maximal effect. The method, boiled down: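 Using CellTiter-Fluor, viability of Gli1-Luc reporter 3T3 cells is read by fluorescence in the wells used for the Shh luciferase assay. Treatment lasts 23 hr with conditioned medium, then reagent 1 hr at 37C.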

Assay [5] is described as follows: qHTS assay to identify small molecule agonists of the sonic hedgehog signaling (Shh) pathway (AID 1259368; calls by dose curve; also: series mostly up to about 92 µM; nearly all actives have a fitted effect of over 15% in size). The method, boiled down:
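NIH/3T3-derived 3T3Gli1-Luc cells carrying a stably integrated Gli1 response element–firefly luciferase reporter were plated, left 4 hr at 37 C, then given compounds in DMSO for 24 hr. Luminescence was read 30 min after adding luciferase reagent.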

Assay [6] in a line: qHTS assay to identify small molecule HDAC inhibitors - cell viability counter screen (AID 1259365). Also: nearly all actives have a fitted effect of over 50% in size. Also: potency is read from the fitted curve at half-maximal effect. Put shortly: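 HCT-116 wild-type, overnight attachment; 2hr drug exposure, 37C; CellTiter-Glo luminescent ATP readout after 30min RT.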
Assay [7] deals with Estrogen receptor beta (Homo sapiens) (UniProt Q92731). Briefly: qHTS assay to identify small molecule agonists of the estrogen receptor beta (ER-beta) signaling pathway (AID 1259377; active = well fitted activation curve with a large enough effect in the signal ratio in the repeat runs, not every such curve was filed as active; the % refers to the signal ratio; also: potency is read from the fitted curve at half-maximal effect). Put shortly:
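qHTS in ER-beta-UAS-bla HEK293T cells: 6 hr settling, then 16 hr compound at 37C, then LiveBLAzer substrate 2 h at RT before fluorescence reading.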

Assay [8] can be described thus: qHTS assay to identify small molecule antagonists of the sonic hedgehog signaling (Shh) pathway (AID 1259369; calls by dose curve; also: nearly all actives have a fitted effect of over 45% in size; also: potency is read from the fitted curve at half-maximal effect). The method, boiled down:
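NIH/3T3-derived 3T3Gli1-Luc cells with stably integrated Gli1-Luc reporter were preincubated 4hr at 37 C, then given compounds in DMSO plus Shh conditioned medium and incubated 24hr. Firefly luciferase luminescence read after 30min reagent at room temperature.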

Assay [9] can be described thus: qHTS assay to identify small molecule phospholipidosis (PLD) inducers (AID 1259344; active = well fitted curve in the direction sought with a large enough effect; an effect the other way counts as inactive or inconclusive). The method, boiled down: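 Fluorescent phospholipid staining (LipidTOX Red) measured by automated microscopy in fixed HepG2 cells after 24 h treatment; nuclei counterstained with Hoechst 33342; amiodarone as reference inducer.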

Molecules are shown by their SMILES. Unmarked numbers belong to inactive results. Inconclusive results are not listed. Activity calls are given as the source filed them. Unless noted, calls follow the shape of the dose curve; as a rule, active = well fitted curve in the direction sought with a large enough effect in the repeat runs; inconclusive = weak or mixed curves; inactive = no such curve, though single readings can be large; an effect the other way counts as inactive or inconclusive.
% is scaled to controls: 0 for no effect and ±100 for the full control effect.

Sequence of Estrogen receptor (Homo sapiens) (P03372 whole entry, looked up): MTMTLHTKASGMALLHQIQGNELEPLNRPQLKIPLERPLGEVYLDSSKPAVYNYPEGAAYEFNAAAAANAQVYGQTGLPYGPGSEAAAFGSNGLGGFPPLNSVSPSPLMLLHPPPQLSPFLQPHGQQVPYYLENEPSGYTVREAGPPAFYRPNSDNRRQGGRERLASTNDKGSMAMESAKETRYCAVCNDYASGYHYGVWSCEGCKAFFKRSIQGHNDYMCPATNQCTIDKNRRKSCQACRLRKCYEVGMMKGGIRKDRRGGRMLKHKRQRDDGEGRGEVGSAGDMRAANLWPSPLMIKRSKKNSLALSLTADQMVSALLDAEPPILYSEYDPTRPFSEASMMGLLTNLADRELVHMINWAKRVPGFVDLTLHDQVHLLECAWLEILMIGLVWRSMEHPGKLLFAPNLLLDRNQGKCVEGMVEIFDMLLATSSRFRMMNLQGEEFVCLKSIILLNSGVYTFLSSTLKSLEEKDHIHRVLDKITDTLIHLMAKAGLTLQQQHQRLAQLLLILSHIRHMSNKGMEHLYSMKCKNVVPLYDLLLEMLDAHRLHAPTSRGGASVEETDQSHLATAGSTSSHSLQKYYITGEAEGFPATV
Sequence of Estrogen receptor beta (Homo sapiens) (Q92731 whole entry, looked up): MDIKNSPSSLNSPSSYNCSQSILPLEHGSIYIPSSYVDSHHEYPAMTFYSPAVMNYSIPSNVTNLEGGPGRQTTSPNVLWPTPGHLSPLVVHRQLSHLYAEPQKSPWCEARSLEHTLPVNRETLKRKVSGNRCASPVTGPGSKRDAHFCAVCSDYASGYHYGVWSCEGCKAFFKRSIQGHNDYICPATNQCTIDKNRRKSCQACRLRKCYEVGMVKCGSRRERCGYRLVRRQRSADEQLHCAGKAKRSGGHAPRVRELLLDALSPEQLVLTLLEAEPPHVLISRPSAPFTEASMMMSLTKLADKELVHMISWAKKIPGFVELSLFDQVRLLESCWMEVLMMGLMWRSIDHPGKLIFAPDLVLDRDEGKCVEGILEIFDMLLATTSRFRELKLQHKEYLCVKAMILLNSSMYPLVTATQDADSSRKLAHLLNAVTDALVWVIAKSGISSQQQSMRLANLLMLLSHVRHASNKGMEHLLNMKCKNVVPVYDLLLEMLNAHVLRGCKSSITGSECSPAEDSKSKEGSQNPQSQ

Take `C[C@@H](Oc1ccc(Cl)cc1Cl)C(=O)O`: the Potency result in [1], in assay [2], in [3], in [4] and in assay [5] was “inactive” in each case.

Consider `C[C@]12CC[C@H]3[C@@H](CCC4=CC(=O)CC[C@@]43C)[C@@H]1CC[C@@H]2O`, for which the Potency entry in [1], in [2], in [6], in assay [3], in assay [4] and in assay [5] was “inactive” in each case. Besides, in [7], the Potency was 5.41 µM (active).

`CCCCCCCCCCBr`: the Potency entry in assay [1], in assay [2], in assay [3], in assay [4], in assay [5] and in [8] was “inactive” in each case.

Turning to `S=C=Nc1cccc2ccccc12`, the Potency in [1] was 19.1 µM (active); in [3] it was 53.9 µM (active). Besides, the Potency result in [2], in assay [6] and in [5] was “inactive” each time.

Consider `O=C/C(Cl)=C(/Cl)C(=O)O`, for which the Potency entry in [1], in assay [2], in assay [6], in [5] and in [7] was “inactive” each time. The Potency in assay [8] is 38.6 µM (active).

In the case of `COP(=O)(OC)SCn1c(=O)oc2cc(Cl)cnc21`, the Potency result in assay [1], in assay [6], in assay [3], in [4], in [5] and in [8] was “inactive” throughout.

Consider `CC(C)CCCCCOC(=O)c1ccccc1C(=O)OCCCCCC(C)C`, for which the Potency entry in assay [1], in assay [2], in assay [3], in assay [4], in assay [5] and in assay [7] was “inactive” throughout. Besides, in assay [8], the Potency is 17 µM (active).

Take `O=c1c(C2CC(c3ccc(-c4ccc(Br)cc4)cc3)Cc3ccccc32)c(O)sc2ccccc12` (stereo not drawn): the Potency in assay [1] is 13.3 µM (active). Further, the Potency result in [2], in [6], in [3], in assay [4], in assay [5] and in assay [7] was “inactive” throughout.

Take `c1ccc2c(c1)[nH]c1cnccc12`: the Potency entry in [1], in assay [2], in assay [6], in assay [3], in assay [4] and in assay [5] was “inactive” each time. For the same molecule, the Potency result in [7] is “inactive”.

As for `Cc1cc(Cl)ccc1O[C@H](C)C(=O)O`, the Potency entry in assay [1], in [2], in [3], in assay [4], in assay [5] and in [8] was “inactive” each time.

With `OC(c1ccc(Cl)cc1)(c1ccc(Cl)cc1)C(Cl)(Cl)Cl`, the Potency result in assay [1], in assay [2], in assay [4], in [5], in assay [8] and in [7] was “inactive” throughout.

For `N#CCc1ccc(Cl)cc1`, the Potency result in assay [1], in [2], in assay [3], in assay [4], in [5] and in assay [8] was “inactive” each time. The Potency entry in [7] is “inactive”.

Consider `Oc1ccc(I)cc1`, for which the Potency entry in [1], in [2], in assay [3], in [4] and in assay [5] was “inactive” in each case.

Regarding `Nc1ccc(Cc2ccc(N)c(Cl)c2)cc1Cl`, the Potency in assay [1] was 59.1 µM (active); in [4], 52.7 µM (active); in [8], 21 µM (active). The Potency entry in [2], in assay [6] and in assay [5] was “inactive” each time.

In the case of `N#C/C=C/C#N`, the Potency entry in [1], in assay [2], in assay [4], in assay [5] and in assay [8] was “inactive” in each case.

As for `O=C(CCCN1CCC2(CC1)C(=O)NCN2c1ccccc1)c1ccc(F)cc1`, the values for the Potency in [1] and in assay [8] were 8.41 µM (active) and 2.11 µM (active), respectively. Also, the Potency result in assay [2], in [3], in assay [4], in assay [5] and in assay [7] was “inactive” throughout.

For `CCOCn1c(-c2ccc(Cl)cc2)c(C#N)c(Br)c1C(F)(F)F`, the values for the Potency in [1] and in assay [8] were 1.93 µM (active) and 0.611 µM (active), respectively. In addition, the Potency entry in [2], in assay [6], in assay [3] and in assay [5] was “inactive” throughout.

As for `COC(=O)N(C(=O)N1COC2(C(=O)OC)Cc3cc(Cl)ccc3C2=N1)c1ccc(OC(F)(F)F)cc1` (stereo not drawn), the Potency entry in [1], in [2], in assay [6], in assay [3], in [4] and in [5] was “inactive” each time. Further, the Potency entry in [7] is “inactive”.

Regarding `C=CC(=O)OCCCCOC(=O)C=C`, the Potency result in [1], in assay [2] and in assay [5] was “inactive” in each case. For the same molecule, the Potency in assay [3] is 61.1 µM (active).

In the case of `FC(F)(F)c1cccc(C2=CCN(CCc3ccc4ccccc4c3)CC2)c1`, the Potency result in assay [9], in assay [2], in assay [6], in assay [3], in assay [4] and in [5] was “inactive” each time. The Potency result in [8] was “inactive”.

As to `CN(C)CCc1c[nH]c2cccc(O)c12`, the Potency result in assay [9], in [2], in assay [6], in assay [5] and in assay [7] was “inactive” throughout. The Potency in [8] was 53.9 µM (active).

In the case of `CN(C)[C@@H]1C(=O)C(C(N)=O)=C(O)[C@@]2(O)C(=O)C3=C(O)c4c(O)ccc(Cl)c4[C@@](C)(O)[C@H]3C[C@@H]12`, the Potency result in assay [9], in assay [2], in assay [6], in assay [3], in assay [4] and in assay [5] was “inactive” throughout. Besides, the Potency in [8] is 55.6 µM (active).

For the molecule `CC(=O)[O-].CC(=O)[O-].[Hg+2]`, the Potency is 19.3 µM (active) in assay [2]; 61.1 µM (active) in assay [6]; 2.17 µM (active) in assay [3]; 4.33 µM (active) in assay [4]; 0.686 µM (active) in assay [8]. For the same molecule, in [5], the Potency entry is “inactive”.

As to `NC(=O)c1ccc(N)nc1`, the Potency entry in assay [2], in assay [6], in [3], in assay [4], in assay [5] and in assay [8] was “inactive” in each case.

Turning to `CCS(=O)(=O)c1cccnc1S(=O)(=O)NC(=O)Nc1nc(OC)cc(OC)n1`, the Potency result in [2], in [6], in assay [3], in [4] and in [5] was “inactive” throughout.

Take `S=C(SSC(=S)N1CCCCC1)N1CCCCC1`: the PLD induction in assay [9] is -4.77% [at 0.0123 µM]. Besides, the Potency result in assay [2], in assay [6] and in assay [5] was “inactive” in each case. Also, the Potency in assay [3] is 2.66 µM (active); in [4], 5.96 µM (active); in [8] it was 5.96 µM (active).

Consider `C[C@]12CC[C@@H]3c4ccc(OC(=O)N(CCCl)CCCl)cc4CC[C@H]3[C@@H]1CC[C@@H]2O`, for which the Potency entry in [9], in assay [2], in assay [6], in assay [3], in [4] and in assay [5] was “inactive” each time. For the same molecule, the Potency entry in [8] was “inactive”. The Potency in [7] is 0.266 µM (active).

On to `Oc1c(Br)c(Br)c(Br)c(Br)c1Br`, for which the Potency result in assay [2], in assay [6], in assay [3], in assay [4] and in assay [5] was “inactive” each time. The Potency in assay [8] is 19.4 µM (active).
